# FBW7 activator = activators of human E3 ligase FBW7. Q969H0. AlphaScreen FBW7–phospho-cyclin E peptide binding, activator screen. normalized activity (activation), % at 26.1 µM. hit rate 0.13% among 650,000; in the data active means normalized activity above about 1.9%;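 further: purified mutant Fbw7 with reduced substrate affinity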
# GPR151 activ = activates the human receptor GPR151 | Q8TDV0 | PathHunter beta-arrestin GPR151 cells, luminescence | activation, % at 11.2 µM | hit rate 1% among 650,000; in the data active means activation above about 4.9%;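 further: 0% = median of compound wells and 100% = cells with positive control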
# TEAD-YAP block = TEAD-YAP interaction inhibition. HEK-TIYL cells, TEAD-Gal4/YAP UAS-luciferase luminescence. inhibition, % at 9.12 µM. hit rate 1.4% among 640,000; in the data active means inhibition above about 32%;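 further: 0% = median of test compound wells and 100% = reference inhibitor wells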
# MITF primary = inhibitors of human MITF; O75030; AlphaScreen MITF homodimerization, bead proximity signal; inhibition, % at 2.6 µM; hit rate 0.91% among 650,000; AID 1259374; in the data active means inhibition above about 50%;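 further: 0% = vehicle wells with protein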
# Target sequence (O75030 whole entry, looked up): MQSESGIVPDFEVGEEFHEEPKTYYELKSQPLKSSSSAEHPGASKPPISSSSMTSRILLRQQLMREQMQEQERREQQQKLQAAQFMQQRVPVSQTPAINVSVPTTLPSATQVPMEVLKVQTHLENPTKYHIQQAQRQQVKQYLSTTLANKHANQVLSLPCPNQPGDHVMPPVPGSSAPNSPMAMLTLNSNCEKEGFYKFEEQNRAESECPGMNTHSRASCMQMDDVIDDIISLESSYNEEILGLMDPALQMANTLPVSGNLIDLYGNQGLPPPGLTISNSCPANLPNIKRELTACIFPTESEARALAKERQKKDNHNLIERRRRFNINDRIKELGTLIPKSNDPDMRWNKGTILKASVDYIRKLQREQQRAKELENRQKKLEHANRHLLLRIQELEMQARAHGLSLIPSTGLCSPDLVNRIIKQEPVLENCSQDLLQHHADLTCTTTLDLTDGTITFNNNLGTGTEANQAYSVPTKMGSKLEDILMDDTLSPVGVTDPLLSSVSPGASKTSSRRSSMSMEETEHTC
# MITF inh conf = confirmation of human MITF inhibitors; shares compounds with MITF primary; AlphaScreen MITF homodimerization, biotin/His-MITF beads; inhibition, % at 2.6 µM; hit rate 16% among 4,700; AID 1259372;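 active means inhibition above a cutoff derived from the DMSO control wells, cut at about 28% in these data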;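 further: 0% = MITF dimer wells with DMSO only; inhibitors lower the bead chemiluminescence by keeping MITF from dimerizing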
# AS interf ctr = AlphaScreen optical interference, counter-screen; inhibition, % at 2.6 µM; shares compounds with MITF primary; AID 1259376; hit rate 7.6% among 4,700; LysRS AlphaScreen counterscreen, signal interference, triplicate;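 active means inhibition above a cutoff derived from the DMSO control wells, cut at about 30% in these data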
# An asterisk follows results filed as active; · = no result shown. In the library only some 3.4% were active in any assay of this set; here they are far more common.
SMILES,FBW7 activator,GPR151 activ,TEAD-YAP block,MITF primary,MITF inh conf,AS interf ctr
CCCC(c1nnnn1Cc1ccco1)N1CCN(C)CC1 (configuration not stated),0.2,-0.1,4.3,1.8,·,·
COc1ccc(CN2CCN(Cc3ccco3)CC2)c(OC)c1OC,-0.1,-1.4,0.5,54.9*,4.1,0.4
Cc1cccc(C)c1NC(=O)C(Cc1c[nH]c2ccccc12)NC(=O)OC(C)(C)C (configuration not stated),0.0,1.3,-1.5,62.6*,9.4,11.1
CC(NS(=O)(=O)c1cc(Cl)ccc1Cl)C(=O)NC1CCCCC1 (configuration not stated),0.5,-0.6,2.4,57.5*,-4.1,1.0
Cc1nc2nc[nH]n2c(=O)c1NS(=O)(=O)c1ccc2c(c1)n(C)c(=O)n2C,-0.1,-1.2,4.2,63.9*,-3.4,-5.5
CC(CCc1ccccc1)N1CCN(S(=O)(=O)c2ccc(Cl)cc2)CC1 (configuration not stated),-0.1,2.0,-13.2,20.9,·,·
COc1cccc(CC(=O)NCC2COc3ccccc3O2)c1OC (configuration not stated),-0.2,-0.4,0.7,3.6,·,·
CCC(C)N1CCN(CC2CC3C=CC2C3)CC1 (configuration not stated),0.1,0.3,-7.6,72.8*,-3.2,0.9
CCOc1ccccc1NC(=O)COc1ccc(I)cc1,0.1,4.1,9.1,11.9,·,·
COc1ccc(S(=O)(=O)Nc2ccccc2SC)cc1C,0.1,1.4,-7.4,-5.9,·,·
CCOC(=O)c1c(N)nn2c3ccccc3n(C)c12,0.0,0.9,-24.4,63.8*,10.6,17.7
O=C(NC(=S)Nc1ccc2oc(-c3ccccc3)nc2c1)c1cncc(Br)c1,0.1,0.3,-3.0,3.7,·,·
CC(C)c1cccc(C(C)C)c1NC(=O)CNCCO,0.2,0.3,-1.3,53.0*,4.0,3.6
CC1CCN(C(=O)Cn2cnc3scc(-c4ccccc4)c3c2=O)CC1,0.1,1.0,20.9,6.5,·,·
O=C(Nc1nc2c(s1)CCCC2)c1ccccc1I,-0.1,2.3,-75.0,-1.9,·,·
CC[n+]1c(/C=C2\Sc3ccccc3N2CCO)ccc2cc(C)ccc21,-0.2,0.7,53.5*,9.9,·,·
CCOc1ccc(NC(=O)c2ccc(F)c(S(=O)(=O)N3CCN(C4CCCCC4)CC3)c2)cc1,0.0,1.6,34.5*,0.2,·,·
Nc1ncc(-c2ccco2)nc1N1CCC(C(=O)O)CC1,-0.5,0.5,6.8,73.1*,21.6,12.2
Clc1c(OCCN2CCOCC2)ccc2ccccc12,0.0,2.3,-48.6,11.9,·,·
O=C1[C@@H]2C[C@H](NCc3ccc(F)cc3F)CN2C(=O)[C@@H]2CCCN12,0.1,-0.3,0.9,17.0,·,·
CCOC(=O)C1CCN(C(=O)CSCc2c(Cl)cccc2Cl)CC1,0.1,-1.4,2.5,2.3,·,·
O=C(N/N=C/c1ccc(/C=N/NC(=O)c2ccc(O)c(O)c2)cc1)c1ccc(O)c(O)c1,-1.0,1.7,-6.3,106.8*,·,·
O=C1N[C@H](Cc2ccc(O)cc2)C(=O)N2C[C@@H](NCc3ccc4ncccc4c3)C[C@@H]12,0.0,0.8,3.9,-2.4,·,·
COc1cc2c(cc1OC)CN(CCC(c1ccccc1)c1ccccc1)CC2,-0.5,-0.6,-5.6,-2.8,·,·
COC(=O)c1ccccc1NC(=O)CNC(=O)C(=O)Nc1ccc(OC)cc1,0.1,-1.7,-13.9,-0.8,·,·
SMILES,FBW7 activator,GPR151 activ,TEAD-YAP block,MITF primary,MITF inh conf,AS interf ctr
CCC(C)c1ccccc1OCCN1CCOCC1 (configuration not stated),0.1,0.9,9.2,83.6*,16.7,0.6
O=C1C2C3C=CC(C3)C2C(=O)N1c1cc(C(F)(F)F)ccc1Cl (configuration not stated),0.4,-0.6,-16.1,6.8,·,·
Cc1ccc(Oc2ccc(OCC(=O)NCC3CCCO3)cc2)cc1 (configuration not stated),0.1,0.2,16.3,74.8*,0.0,11.2
CCN1CCN(C2CCN(Cc3cc(OC)ccc3OC)CC2)CC1,0.4,0.4,9.6,60.9*,-5.5,-6.1
CCC(=O)N1CCN(c2ccc(NC(=O)c3ccco3)cc2Cl)CC1,-0.1,3.3,-24.5,-7.5,·,·
CCCOc1ccc(C(=O)Nc2cccc(-c3nc4ncccc4o3)c2)cc1,0.1,-0.1,-0.2,69.4*,13.2,15.6
COc1cc2nc(-c3cccc(C(C)=O)c3)nc(Nc3ccc(Oc4ccccc4)cc3)c2cc1OC,0.2,0.8,-0.4,16.9,·,·
c1cncc(-c2nc3c4c5c(sc4ncn3n2)CCCCC5)c1,-0.1,-0.5,-4.1,-5.6,·,·
O=C(Nc1nnc(SCc2ccccc2)s1)c1cccs1,0.1,0.9,-15.8,10.0,·,·
COc1ccc2c(c1)C(C)CC(C)(C)N2C(=O)CNCCN1CCOCC1 (configuration not stated),-0.3,0.5,0.6,88.0*,8.9,17.7
COc1ccccc1OCC(=O)Nc1nccs1,-0.2,-8.1,15.1,3.6,·,·
COc1ccc(CNC(=O)N2CCN(CC(=O)c3ccco3)CC2)cc1OC,0.4,-0.4,-10.0,53.8*,13.1,19.8
COc1ccc(OCC(O)CNCCCN(C)C)c(C(C)(C)C)c1 (configuration not stated),-0.2,0.8,0.8,68.3*,5.8,11.3
CC(/C=C/c1ccccc1)=N\NC(=O)c1nnn(-c2nonc2N)c1C,0.5,1.3,0.2,0.7,·,·
O=C(c1ccco1)N1CCN(Cc2ccc3c(c2)OCO3)CC1,0.2,-1.4,-2.8,62.1*,3.1,-4.5
O=C(Nc1ccccc1C(=O)O)c1cncc(Br)c1,0.1,-4.1,-9.2,56.6*,11.2,13.8
Cc1cccc(C)c1NC(=O)CNCCN1CCOCC1,0.4,-1.3,0.7,92.3*,-12.2,-4.8
CCN(CC)CCNC(=O)Cn1c(C)nc2ccccc21,-0.2,1.3,-5.6,13.5,·,·
CCOC(=O)CCCCC(=O)c1[nH]c(=O)[nH]c1C,-0.6,-1.5,-3.5,115.4*,118.5*,98.6*
COc1ccc(CN2CCC(N3CCCC3)CC2)cc1,0.4,-0.4,-1.6,52.4*,3.0,2.6
COc1ccc(-n2c(SCC(=O)/C(C#N)=C(\C)N)nc3ccccc32)cc1,0.1,1.7,-6.6,69.8*,4.0,7.1
CC1=CC(C)(C)N(S(=O)(=O)c2ccc(Cl)cc2)c2c(C)cc(C)cc21,-0.2,-0.4,-5.8,-3.6,·,·
O=C(c1ccccc1F)N1CCN(Cc2ccccc2C(F)(F)F)CC1,0.0,-0.8,-2.7,58.3*,1.2,-9.0
Cc1cc(C)c(C)c(OCCOCCNC(C)(C)C)c1,-0.1,0.7,6.3,63.5*,-11.8,-7.2
O=C(Nc1nc(-c2ccccc2)cs1)c1ccc(Cl)s1,-0.1,1.5,-27.6,-10.0,·,·
Clc1ccccc1-c1ncc2ccccn12,-0.2,-0.7,-31.0,63.2*,13.7,36.3*
COCCNC(=S)NNC(=O)c1cc(Cl)ccc1OC,0.1,-1.0,-5.7,63.0*,11.9,14.2
O=C1C(c2ccc(F)cc2)N(Cc2ccccc2)C(=O)CN1C1CCCCCC1 (configuration not stated),0.0,0.3,2.0,-4.0,·,·
COc1ccccc1CN1CCN(C/C=C/c2ccccc2)CC1,-0.1,0.5,-1.9,68.8*,8.0,5.8

# From PubChem
